Source: PubChem BioAssay (Broad Institute)
NSD2 HMT inh: inhibitors of human histone methyltransferase NSD2 | inhibition, % at 12.5 µM | NSD2 peptide methylation, AlphaScreen, 120 min | AID 743445 | 310,000 tested, 0.54% active; in the data active means inhibition above about 50%
Target sequence (O96028 whole entry, looked up): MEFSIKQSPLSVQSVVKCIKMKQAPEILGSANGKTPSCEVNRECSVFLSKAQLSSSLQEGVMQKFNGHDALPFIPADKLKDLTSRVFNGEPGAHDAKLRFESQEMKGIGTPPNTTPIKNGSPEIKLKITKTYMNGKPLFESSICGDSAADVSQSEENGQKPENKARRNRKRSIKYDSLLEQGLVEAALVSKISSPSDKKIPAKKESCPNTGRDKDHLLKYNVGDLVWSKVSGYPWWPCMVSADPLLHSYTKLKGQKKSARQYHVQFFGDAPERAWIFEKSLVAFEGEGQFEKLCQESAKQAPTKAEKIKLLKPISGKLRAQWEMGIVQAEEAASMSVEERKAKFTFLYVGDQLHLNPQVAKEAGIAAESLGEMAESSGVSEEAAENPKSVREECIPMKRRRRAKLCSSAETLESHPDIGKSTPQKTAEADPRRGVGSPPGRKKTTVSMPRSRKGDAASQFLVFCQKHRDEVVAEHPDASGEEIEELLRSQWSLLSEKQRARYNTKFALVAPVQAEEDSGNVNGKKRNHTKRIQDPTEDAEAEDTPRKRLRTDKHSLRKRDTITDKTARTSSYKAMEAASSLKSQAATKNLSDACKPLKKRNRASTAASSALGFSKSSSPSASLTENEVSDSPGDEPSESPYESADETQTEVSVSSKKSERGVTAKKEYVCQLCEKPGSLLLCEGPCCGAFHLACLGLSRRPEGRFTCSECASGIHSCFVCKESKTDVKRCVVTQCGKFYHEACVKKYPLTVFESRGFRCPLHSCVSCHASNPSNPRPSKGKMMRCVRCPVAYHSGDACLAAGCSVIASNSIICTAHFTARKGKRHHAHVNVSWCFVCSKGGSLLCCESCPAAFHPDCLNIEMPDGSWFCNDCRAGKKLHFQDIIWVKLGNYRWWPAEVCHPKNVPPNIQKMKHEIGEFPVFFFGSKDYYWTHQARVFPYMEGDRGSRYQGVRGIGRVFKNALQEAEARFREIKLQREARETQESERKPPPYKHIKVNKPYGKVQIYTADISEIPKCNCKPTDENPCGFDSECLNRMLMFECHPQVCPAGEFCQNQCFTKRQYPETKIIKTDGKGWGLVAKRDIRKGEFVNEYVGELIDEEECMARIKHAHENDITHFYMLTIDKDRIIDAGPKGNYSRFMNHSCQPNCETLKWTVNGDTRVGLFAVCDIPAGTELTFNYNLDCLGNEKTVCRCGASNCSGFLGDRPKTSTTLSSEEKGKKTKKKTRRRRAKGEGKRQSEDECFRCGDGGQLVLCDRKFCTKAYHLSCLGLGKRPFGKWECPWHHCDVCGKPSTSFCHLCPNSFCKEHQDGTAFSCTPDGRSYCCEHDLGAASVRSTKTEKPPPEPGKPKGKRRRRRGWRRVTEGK
CASP6 VEID inh: inhibitors of human caspase-6. P55212. purified caspase-6, Z-VEID-R110 cleavage fluorescence. inhibition, % at 12.5 µM. 350,000 tested, 0.53% active. AID 686996;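 active means mean inhibition across replicates at least about 35%, with every replicate also reaching that limit, limit read from the data; inconclusive means only one of the two criteria met; inactive means neither criterion met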;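 further: 0% = median of neutral control wells and 100% = no fluorescence left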
AF4-AF9 inh: blocks AF4 peptide binding to human AF9 | P42568 | AlphaScreen, biotin-AF4 peptide binding to FLAG-AF9 | inhibition, % at 10 µM | 350,000 tested, 0.47% active | AID 651704;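 active means every replicate reaching a set inhibition limit, whatever the replicate mean, cut at about 25% in these data; inconclusive means mean inhibition reaches that limit but some replicates miss it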;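 further: 0% = plate neutral control median and 100% = total signal loss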
RAD52 anneal inh: RAD52 (human) annealing inhibition | 360,000 tested, 0.46% active | recombinant RAD52 DNA annealing, FRET fluorescence | P43351 | AID 651710 | inhibition, % at 18.7 µM;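 active means every replicate showing at least 50% inhibition; inconclusive means mean inhibition at least 50% but not in every replicate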
rRNA inh HTS: inhibitors of bacterial rRNA selective over humanized ribosomes; GFP signal change (wild-type ribosome), % (no concentration beside the values); 350,000 tested, 1.6% active; E. coli WT GFP vs humanized-ribosome RFP mutants, fluorescence, 24 h; hits give low values; DMSO median 0, no signal -100;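 active means significant combined selectivity score with lowered wild-type GFP, culture density cut under 30%, mutant RFP and density less affected; inactive means any of these conditions unmet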
Alpha interfer: AlphaScreen signal interference counter-screen hit | AID 720494 | shares compounds with AF4-AF9 inh | 530 tested, 45% active | AC50, µM (doses to about 12 µM), without a hit: top-dose activity change, negative = inhibition | signal luminescence; cut-off not given, nearly all actives have AC50 up to about 14 µM
DNA binder FP: binds DNA, flagging false RAD52 inhibitor hits | shares compounds with RAD52 anneal inh | AID 652128 | Salmon sperm DNA/acridine orange FP displacement, DNA binding | 1,000 tested, 8% active | AC50, µM;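 active means fitted half-maximal concentration for signal loss at or below twice the highest dose tested, in every separate run, actives reach about 64 µM in these data; inconclusive means runs disagree, or flat partial signal loss, or poor fit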
CASP1 counter: caspase-1 (human) inhibition counter-screen; activity change, negative = inhibition, % at 35 µM; shares compounds with CASP6 VEID inh; purified caspase-1, Z-YVAD-R110 cleavage fluorescence; 100 tested, under 10 active;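 active means compounds lowering fluorescence whose fitted half-maximal concentration is no more than twice their top tested dose; inconclusive means flat fit with 30 to 70% inhibition, or poor fit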
AID977621: wild-type E. coli growth inhibition versus H69 humanized strain – H69 mutant RFP, wild-type GFP, cherry-pick, dose response; fluorescence, 24 h; activity change, negative = inhibition at 50 µM; shares compounds with rRNA inh HTS; 1,900 tested, under 10 active;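 active means Wild-type ribosome reporter drop at least double the humanized mutant ribosome reporter drop, growth loss under a set limit; inconclusive means no clear call, values can overlap the other calls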;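 further: wild-type GFP and H69 mutant RFP strains grown together 50/50 in each well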
AID977628: E. coli growth inhibition, wild-type GFP versus h24 humanized RFP strain, dose response, h24 mutant RFP vs wild-type GFP, cherry-pick; activity change, negative = inhibition at 50 µM; 1,900 tested, under 10 active; E. coli WT GFP strain growth, fluorescence, 24 h; shares compounds with rRNA inh HTS;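 active means compound lowering the normal-ribosome reporter at least twice as much as the humanized-ribosome reporter, growth loss under a set limit; inconclusive means no clear call, values can overlap the other calls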;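 further: wild-type GFP and h24 humanized RFP strains co-cultured 1 to 1 per well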
Alpha artifact: interferes with AlphaScreen signal, flagging NSD2 false positives; shares compounds with NSD2 HMT inh; 1,500 tested, 9.4% active; AlphaScreen artifact counterscreen, preloaded methylated H4 peptide; AC35, µM (series often up to 10 µM), without a hit: top-dose activity change, negative = signal loss; call rule not given here
Starred values were filed as active, the others as inactive; i = inactive; ? = inconclusive; nt = not tested or not shown. Rows were chosen to be rich in hits. Some 2.5% of all compounds tested hit in one or more screens of this group.

SMILES	NSD2 HMT inh	CASP6 VEID inh	AF4-AF9 inh	RAD52 anneal inh	rRNA inh HTS	DNA binder FP	others
Cc1c(C(=O)Nc2ccccc2)c2cc(O)ccc2n1Cc1ccccc1	0	3	5	-10	-20*	nt	AID977621=-0.49;AID977628=?
CN1CCN(c2ccc(S(C)(=O)=O)cc2[N+](=O)[O-])CC1	0	5	2	-7	3	nt
NC(N)=N/N=C/c1ccc(N(c2ccccc2)c2ccccc2)cc1	-56	63*	-28	89*	-58	i
O=C(c1ccc(F)cc1Cl)N1CCC2(CC1)OCCO2	-3	-2	-5	-5	6	nt
COc1ccc(CC2=NCCc3cc(OC)c(OC)cc32)cc1OC	nt	nt	-1	57*	nt	i
NC1(C(=O)O)CCCc2ccc(N(CCCl)CCCl)cc21 (stereo unspecified)	7	-13	10	61*	0	i
CCOC(=O)C12C(=O)OCC1C2c1ccccc1 (stereo unspecified)	nt	0	-2	-5	-4.1*	nt	AID977621=3;AID977628=1.3
COc1cc2c(cc1OC)-c1c(OC)c(OC)cc3c1[C@H](C2)N(C)CC3	nt	58*	10	76*	-25	i	CASP1 counter=3
CC(C)Cc1nc(N2CCNCC2)c(C#N)c2c1CCC2	3	-3	nt	-55	-21*	nt	AID977621=-17
CCN(CC)c1ccc(CN(C)CCc2ccc(OC)c(OC)c2)cc1	19	nt	nt	nt	nt	nt
NC(N)=Nc1ccc2[nH]c3c(c2c1)C[C@@]1(O)[C@H]2Cc4ccc(O)c5c4[C@@]1(CCN2CC1CC1)C3O5 (stereo partly specified)	nt	-18	nt	53*	-1	i
C/C(=C\c1ccc(N(C)C)cc1)[N+](=O)[O-]	2	1	6	-20	-5	nt
CN(C)C(=O)On1c(-c2ccccc2)nc2ccc(Cl)cc21	1	nt	nt	nt	nt	nt
CSc1ccc(CN2CCN(Cc3ccccc3Cl)CC2)cc1	14	4	9	-10	-22*	nt	AID977628=?
CC(C)NC(=O)N1C[C@@H]2C(c3ccc(Br)cc3)[C@H](C1)N2CC1CC1 (stereo partly specified)	nt	nt	nt	nt	0	nt
CCOC(=O)C1(CCOc2ccccc2)CCN(C2Cc3ccccc3C2)CC1	4	-1	0	-1	-20	nt
CN1CCN(c2ccc(N)cc2Cl)CC1	77*	-42	88*	85*	6	39µM*	Alpha interfer=5.4µM*;Alpha artifact=-14%
CCN1[C@@H]2Cn3c(ccc(-c4cccc(C(=O)N(C)C)c4)c3=O)[C@H]1[C@@H](C(=O)OC)[C@@H]2CO	nt	0	-27	12	2	nt
O=C(Cc1ccccn1)N1CCCCN2[C@H](CO)[C@H](c3ccc(-c4ccccc4)cc3)[C@@H]2C1	nt	-2	-2	-17	-3	nt
C[C@H]1CN([C@@H](C)CO)C(=O)c2c(c3ccccc3n2C)-c2ccccc2CO[C@H]1CN(C)C(=O)Oc1ccccc1	nt	-1	-1	4	-4	nt
CC(=O)N1C2CN(C)CC1C2c1ccc(Br)cc1 (stereo unspecified)	nt	nt	nt	nt	-3	nt
CCCN1[C@@H]2c3cccc(=O)n3C[C@H]1[C@H](CO)[C@H]2C(=O)N(C)C	nt	1	0	1	6	nt
C[C@]12CCC3C(CC[C@H]4C[C@@H](O)CC[C@]34C)C1CC[C@@H]2OC(=O)[C@H](N)CCCCN (stereo partly specified)	nt	-72	7	97*	nt	i
Cc1ccccc1S(=O)(=O)N1[C@@H]2c3ccc(-c4cccnc4)c(=O)n3C[C@H]1[C@H](CO)[C@H]2C(=O)O	nt	-1	1	-8	3	nt
Nc1ccc(CC(N)c2csc(Nc3ncccn3)n2)cc1 (stereo unspecified)	1	-5	14	87*	1	i
SMILES	NSD2 HMT inh	CASP6 VEID inh	AF4-AF9 inh	RAD52 anneal inh	rRNA inh HTS	DNA binder FP	others
O=C(Cc1ccccn1)N1CCCCN2[C@@H](CO)[C@H](c3ccc(-c4ccccc4)cc3)[C@@H]2C1	nt	-2	-5	-14	-1	nt
Oc1c(Br)cc(Br)cc1Br	nt	-2	nt	0	-21*	nt	AID977621=4.6;AID977628=-1.7
COc1cc2c(ccc3c4cc(OC)c(OC)cc4c[n+](C)c23)cc1O	12	-26	-3	97*	-10	21µM*
CC(C)CCn1c(N)c(C(=O)NCc2cccs2)c2nc3ccccc3nc21	6	-1	0	-34	-22*	nt	AID977621=-3.4;AID977628=?
O=C(c1sc2ccccc2c1Cl)N1CCC2(CC1)OCCO2	3	-2	-3	-18	-20*	nt	AID977621=-0.9;AID977628=-9.7
O=C(Cc1ccccn1)N1CC2(C1)[C@H](c1ccccc1)[C@H](CO)N2Cc1ccccn1	nt	0	3	-106	3	nt
Cc1ccc2c(C)c3ccc4ccccc4c3c[n+]2c1	11	-11	1	93*	-8	13µM*
COCC(=O)N1[C@@H]2Cn3c(ccc(C4=CCCC4)c3=O)[C@H]1[C@@H](C(=O)OC)[C@@H]2CO	nt	-3	-1	-10	3	nt
O=C1NC(=O)C(Sc2ccccc2[N+](=O)[O-])C(=O)N1	85*	38*	1	1	7	nt	Alpha artifact=-4%
NP(=O)(Oc1ccccc1)Oc1ccccc1	-2	4	-2	-12	15	nt
Cc1[nH]c2ccc(O)cc2c1CCN	nt	nt	32*	81*	nt	i
COc1ccc(-c2ccc([C@@H]3[C@@H](CO)N4CCCCN(C(=O)Cc5ccncc5)C[C@H]34)cc2)cc1	nt	-1	-1	1	0	nt
COC(=O)[C@@H]1[C@@H](CO)[C@@H]2Cn3c(ccc(-c4ccccc4F)c3=O)[C@H]1N2C(=O)C1CCC1	nt	0	1	11	2	nt
COc1ccc(/C=N\N=C(N)N)cc1	0	-3	-2	0	12	nt
